Data from PubChem BioAssay (Tox21).
A number with no mark means an inactive call. Inconclusive results are not listed. Entries that show only a call come without a potency. Active and inactive are the calls of the source. Unless noted, the call rests on the fitted dose curve; in most records, active means well fitted curve in the direction sought with a large enough effect in the repeat runs; inconclusive means weak or mixed curves; inactive means no such curve, though single readings can be large; an effect the other way counts as inactive or inconclusive.

Legend:
[1] = qHTS assay to identify small molecule agonists of the estrogen receptor alpha (ER-alpha) signaling pathway in the presence of an antagonist - cell viability counter screen (AID 1259386);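 further: series mostly up to about 92 µM; cells exposed to compounds for 22 h at 37 °C before the viability read; nearly all actives have a fitted effect of over 30% in size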
In short: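 ICI-182,780 at 10.0nM final accompanies the compound titration (15 concentrations, 22hr, 37C) on VM7Luc4E2 cells. The CellTiter-Fluor fluorescence readout runs in the same wells as the luciferase assay.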

[2] = biological target: Progesterone receptor (Homo sapiens) (UniProt P06401); assay: qHTS assay to identify small molecule agonists of the progesterone receptor (PR) signaling pathway (AID 1346784; calls by dose curve; further: nearly all actives have a fitted effect of over 30% in size)
Chain of Progesterone receptor (Homo sapiens) (P06401 whole entry, looked up): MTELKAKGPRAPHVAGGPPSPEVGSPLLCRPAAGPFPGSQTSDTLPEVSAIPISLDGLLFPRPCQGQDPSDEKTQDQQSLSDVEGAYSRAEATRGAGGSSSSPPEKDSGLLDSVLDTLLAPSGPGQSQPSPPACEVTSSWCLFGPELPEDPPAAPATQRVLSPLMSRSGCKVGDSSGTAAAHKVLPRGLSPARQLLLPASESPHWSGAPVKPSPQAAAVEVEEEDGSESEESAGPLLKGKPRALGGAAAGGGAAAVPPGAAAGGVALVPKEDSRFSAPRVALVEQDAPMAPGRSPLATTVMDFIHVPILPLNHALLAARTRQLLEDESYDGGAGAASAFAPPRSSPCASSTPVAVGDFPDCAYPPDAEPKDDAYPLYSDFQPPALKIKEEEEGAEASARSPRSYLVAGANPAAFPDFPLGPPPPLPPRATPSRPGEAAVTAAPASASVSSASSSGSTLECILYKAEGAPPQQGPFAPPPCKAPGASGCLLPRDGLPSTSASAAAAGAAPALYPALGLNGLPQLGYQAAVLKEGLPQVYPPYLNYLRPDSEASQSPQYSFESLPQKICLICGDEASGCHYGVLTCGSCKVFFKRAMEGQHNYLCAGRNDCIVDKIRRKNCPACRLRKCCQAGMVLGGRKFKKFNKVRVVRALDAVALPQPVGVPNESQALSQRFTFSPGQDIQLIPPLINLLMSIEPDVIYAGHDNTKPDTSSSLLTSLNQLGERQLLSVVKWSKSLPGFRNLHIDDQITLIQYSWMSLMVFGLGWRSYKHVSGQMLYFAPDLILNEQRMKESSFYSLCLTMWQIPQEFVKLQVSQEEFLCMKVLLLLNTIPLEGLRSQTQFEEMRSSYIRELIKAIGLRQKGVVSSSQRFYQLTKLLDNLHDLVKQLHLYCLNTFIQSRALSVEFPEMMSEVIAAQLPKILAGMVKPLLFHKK
In short: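 Beta-lactamase reporter read-out: after 16 hr compound treatment at 37C and a further 2 hr at room temperature with LiveBLAzer B/G FRET substrate, fluorescence was measured in PR-UAS-bla HEK 293T cells grown in 2% charcoal-stripped serum.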

[3] = biological target: Progesterone receptor (Homo sapiens) (UniProt P06401); assay: qHTS assay to identify small molecule antagonists of the progesterone receptor (PR) signaling pathway (AID 1346795; active means well fitted inhibition curve with a large enough effect in the signal ratio in the repeat runs, not every such curve was filed as active; the % refers to the signal ratio; further: potency means the concentration at half of the fitted maximal effect)
In short: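 Read-out is fluorescence from the LiveBLAzer B/G FRET substrate, cleaved by a UAS-controlled beta-lactamase in PR-UAS-bla HEK293T cells after 16 hr exposure to compound plus 1 nM promegestone (final), followed by 2 hr at room temperature.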

[4] = qHTS assay to identify small molecule antagonists of the progesterone receptor (PR) signaling pathway - cell viability counter screen (AID 1346798);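 further: HEK293T PR-UAS-bla cells stimulated with the agonist R5020; series mostly up to about 92 µM; nearly all actives have a fitted effect of over 50% in size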
In short: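 HEK293T PR-UAS-bla, 2% charcoal-stripped FBS; 4 hr pre-plate; cpd + R5020, 16 h 37C; LiveBLAzer read first; then CellTiter-Glo 30 min RT, luminescence.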

[5] = qHTS assay to identify small molecule agonists of the progesterone receptor (PR) signaling pathway - cell viability counter screen (AID 1346799; calls by dose curve; further: nearly all actives have a fitted effect of over 45% in size)
In short: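 Luminescence from CellTiter-Glo, added after the beta-lactamase FRET read in the same wells, gave cytotoxicity in PR-UAS-bla HEK293T cells treated with compounds for 16 hr at 37C.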

[6] = qHTS assay to identify small molecule antagonists of the TGF-beta/Smad signaling pathway - cell viability counter screen (AID 1346824); further: nearly all actives have a fitted effect of over 50% in size
In short: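 Cytotoxicity counter-screen run in the same wells as the beta-lactamase Smad reporter read: CellTiter-Glo luminescence after 30 min at room temperature. HEK 293T SBE-bla cells had 5 hr compound exposure at 37 C with TGF-beta1 (0.25 ng/mL stock).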

[7] = qHTS assay to identify small molecule agonists of the TGF-beta/Smad signaling pathway - cell viability counter screen (AID 1346829); further: top concentration of the series differs between compounds; nearly all actives have a fitted effect of over 45% in size
In short: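 Tox21 qHTS format: SBE-bla HEK 293T cells treated with DMSO-dissolved compounds for 5 hr; CellTiter-Glo luminescence after 30 min at room temperature.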

[8] = biological target: Thyrotropin-releasing hormone receptor (Homo sapiens) (UniProt P34981); assay: qHTS assay to identify small molecule antagonists of the thyrotropin-releasing hormone receptor (TRHR) signaling pathway (AID 1346877; active means well fitted inhibition curve with a large enough effect in the repeat runs, not every such curve was filed as active; further: series mostly up to about 51 µM)
Chain of Thyrotropin-releasing hormone receptor (Homo sapiens) (P34981 whole entry, looked up): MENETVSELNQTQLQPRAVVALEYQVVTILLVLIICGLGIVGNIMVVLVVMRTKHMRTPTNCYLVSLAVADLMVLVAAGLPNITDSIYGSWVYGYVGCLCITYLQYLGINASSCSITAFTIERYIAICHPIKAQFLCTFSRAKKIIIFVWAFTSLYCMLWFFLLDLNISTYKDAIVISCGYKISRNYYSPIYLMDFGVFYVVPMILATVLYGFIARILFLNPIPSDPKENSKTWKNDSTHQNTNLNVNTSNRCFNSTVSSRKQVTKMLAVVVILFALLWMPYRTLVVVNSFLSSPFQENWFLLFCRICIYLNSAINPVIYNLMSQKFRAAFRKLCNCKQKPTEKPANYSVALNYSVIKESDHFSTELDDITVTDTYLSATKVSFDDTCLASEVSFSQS
In short: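 Screening used HEK293 cells engineered with TRHR, with a brief 5 min room-temperature compound exposure preceding addition of TRH to 1 nM. The read-out was kinetic calcium-dye fluorescence, concentration-response from 15 doses in triplicate.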

[9] = biological target: Thyrotropin-releasing hormone receptor (Homo sapiens) (UniProt P34981); assay: qHTS assay to identify small molecule agonists of the thyrotropin-releasing hormone receptor (TRHR) signaling pathway (AID 1346891; calls by dose curve; further: series mostly up to about 58 µM)
In short: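 Intracellular calcium rise, read as fluorescence every second for 3 min, served as the agonist signal in dye-loaded HEK293 cells expressing TRHR; each compound ran at 15 concentrations in triplicate.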

[10] = Caspase-3/7 induction in HepG2 cells by small molecules, qHTS assay (AID 1346978); further: nearly all actives have a fitted effect of over 15% in size
In short: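 Caspase-3/7 induction was measured by Caspase-Glo 3/7 luminescence (30 min, room temperature) after a 17 hr compound exposure of wild-type HepG2 cells seeded at 2,000 per well and pre-incubated 5 hr.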

[11] = Caspase-3/7 induction in CHO-K1 cells by small molecules, qHTS cell viability counter screen (AID 1346979); further: nearly all actives have a fitted effect of over 35% in size
In short: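 Cells (CHO-K1, wild type) are plated at 1,500 per well and incubated 5hr. Test compounds in DMSO are then pinned in, followed by 16hr at 37C and 5% CO2. Viability is read by CellTiter-Fluor fluorescence after 1hr.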

[12] = Caspase-3/7 induction in CHO-K1 cells by small molecules, qHTS assay (AID 1346980); further: nearly all actives have a fitted effect of over 15% in size
In short: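 Luminescent Caspase-Glo 3/7 read (30min, room temperature) quantified apoptosis induction. Cells were wild-type CHO-K1, treated with compound for 17hr at 37 C and 5% CO2.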

[13] = Caspase-3/7 induction in HepG2 cells by small molecules, qHTS cell viability counter screen (AID 1346981); further: series mostly up to about 92 µM; nearly all actives have a fitted effect of over 30% in size
In short: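 Multiplexed with the caspase-3/7 assay: HepG2 cells, 16 hr compound treatment, CellTiter-Fluor viability detection by fluorescence.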

[14] = biological target: Nuclear receptor subfamily 1 group I member 2 (Homo sapiens) (UniProt O75469); assay: Human pregnane X receptor (PXR) small molecule agonists, qHTS assay (AID 1346982); further: nearly all actives have a fitted effect of over 35% in size; further: potency means the concentration at half of the fitted maximal effect
Chain of Nuclear receptor subfamily 1 group I member 2 (Homo sapiens) (O75469 whole entry, looked up): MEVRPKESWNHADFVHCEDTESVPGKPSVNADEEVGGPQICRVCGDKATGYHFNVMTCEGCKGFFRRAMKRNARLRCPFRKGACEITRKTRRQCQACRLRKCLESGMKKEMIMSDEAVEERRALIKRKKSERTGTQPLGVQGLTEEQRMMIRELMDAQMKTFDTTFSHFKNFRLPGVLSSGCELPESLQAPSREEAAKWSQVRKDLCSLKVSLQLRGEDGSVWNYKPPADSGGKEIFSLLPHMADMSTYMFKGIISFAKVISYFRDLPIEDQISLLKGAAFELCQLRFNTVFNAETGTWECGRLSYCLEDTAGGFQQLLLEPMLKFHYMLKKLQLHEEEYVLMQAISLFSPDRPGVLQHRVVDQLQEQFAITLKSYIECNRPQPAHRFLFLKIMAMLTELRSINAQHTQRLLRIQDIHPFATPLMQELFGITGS
In short: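 We seeded PXR-Luc HepG2 cells in assay medium containing 5% charcoal-stripped FBS, added compounds 5 hr later, incubated 24 hr, and read luminescence with ONE-Glo reagent.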

[15] = biological target: Cytochrome P450 2D6 (Homo sapiens) (UniProt P10635); assay: Cytochrome P450 Family 2 Subfamily D Member 6 (CYP2D6) small molecule antagonists: luciferase reporter qHTS assay (AID 1671196); further: nearly all actives have a fitted effect of over 50% in size; further: potency means the concentration at half of the fitted maximal effect
Chain of Cytochrome P450 2D6 (Homo sapiens) (P10635 whole entry, looked up): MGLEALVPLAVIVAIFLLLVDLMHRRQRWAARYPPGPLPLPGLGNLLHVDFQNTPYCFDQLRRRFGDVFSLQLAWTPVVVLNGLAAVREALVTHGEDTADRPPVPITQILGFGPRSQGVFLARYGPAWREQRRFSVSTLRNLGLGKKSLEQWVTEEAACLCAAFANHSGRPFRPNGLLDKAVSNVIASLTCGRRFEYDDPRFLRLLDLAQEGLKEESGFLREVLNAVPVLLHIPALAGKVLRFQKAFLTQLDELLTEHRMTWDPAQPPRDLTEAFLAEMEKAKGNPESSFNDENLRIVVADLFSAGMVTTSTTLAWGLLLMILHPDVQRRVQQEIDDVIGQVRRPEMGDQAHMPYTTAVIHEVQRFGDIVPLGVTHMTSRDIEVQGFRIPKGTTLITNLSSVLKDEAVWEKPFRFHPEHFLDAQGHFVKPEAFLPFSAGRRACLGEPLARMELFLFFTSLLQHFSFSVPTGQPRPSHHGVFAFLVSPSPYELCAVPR
In short: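 Luminescence (RLU), read 20 min after detection reagent, indicated CYP2D6 conversion of proluciferin to luciferin during a 1 h NADPH-dependent reaction at room temperature.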

[16] = qHTS assay to identify small molecule agonists of the TGF-beta/Smad signaling pathway (AID 1346859; active means well fitted activation curve with a large enough effect in the signal ratio in the repeat runs, not every such curve was filed as active; the % refers to the signal ratio; further: series mostly up to about 77 µM)
In short: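 SBE-bla HEK 293T, 4,000 cells/well, plated o/n; cpd in DMSO, 5 hr, 37 C/5% CO2; B/G FRET substrate 2 hr RT; ex 405, em 460/530 nm.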

[17] = Human pregnane X receptor (PXR) small molecule agonists, qHTS cell viability counter screen (AID 1346977); further: nearly all actives have a fitted effect of over 50% in size
In short: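 PXR-Luc HepG2, 2,000 cells/well, 5% charcoal-stripped FBS; 5hr settle; cpd 24hr, 37C/5% CO2; CellTiter-Fluor at 23hr, read 1hr later (fluorescence).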

[18] = biological target: Nuclear receptor subfamily 1 group I member 2 (Rattus norvegicus) (UniProt Q9R1A7); assay: Rat pregnane X receptor (rPXR) activation by small molecules, qHTS assay (AID 1346983); details: rPXR luciferase reporter cells, One-Glo luminescence, 24 h; max activation: active compounds read high; further: nearly all actives have a fitted effect of over 20% in size
Chain of Nuclear receptor subfamily 1 group I member 2 (Rattus norvegicus) (Q9R1A7 whole entry, looked up): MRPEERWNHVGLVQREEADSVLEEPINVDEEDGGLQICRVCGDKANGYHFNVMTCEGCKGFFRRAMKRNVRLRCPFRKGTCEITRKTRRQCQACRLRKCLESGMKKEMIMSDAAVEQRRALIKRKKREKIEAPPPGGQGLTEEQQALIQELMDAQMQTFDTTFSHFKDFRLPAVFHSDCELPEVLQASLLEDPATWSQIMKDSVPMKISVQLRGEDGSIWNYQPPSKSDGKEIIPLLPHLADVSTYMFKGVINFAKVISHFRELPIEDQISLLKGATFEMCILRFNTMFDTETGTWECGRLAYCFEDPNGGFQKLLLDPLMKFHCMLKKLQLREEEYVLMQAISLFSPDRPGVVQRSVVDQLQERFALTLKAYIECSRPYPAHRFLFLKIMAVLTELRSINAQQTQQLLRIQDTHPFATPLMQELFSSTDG
In short: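 Luminescent readout (One-Glo luciferase, 30 min room temperature) followed 24 hr compound treatment at 37 C of rPXR cells plated 2,000 per well and preincubated 5hr; qHTS format with compounds delivered in DMSO.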

[19] = biological target: Nuclear receptor subfamily 1 group I member 2 (Homo sapiens) (UniProt O75469); assay: CYP3A4 induction through human pregnane X receptor (PXR) by small molecules, qHTS assay (AID 1346984); further: nearly all actives have a fitted effect of over 40% in size
In short: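 qHTS, concentration-response format: HepG2 DPX-2 line, PXR/CYP3A4-luc. Exposure 24 h, 37C. Substrate Luciferin-IPA 3uM final, 3 h. Detection One-Glo, 30 min RT.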

[20] = biological target: Nuclear receptor subfamily 1 group I member 2 (Homo sapiens) (UniProt O75469); assay: Human pregnane X receptor (PXR) activation by small molecules, qHTS assay (AID 1346985); further: nearly all actives have a fitted effect of over 40% in size
In short: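 DPX-2 cells (HepG2 co-transfected with a PXR response element and a CYP3A4-promoter luciferase construct) were seeded at 2,000 per well, rested 5 hr at 37C, then exposed to DMSO-dissolved compounds for 24 hr. Activation was read as luciferase luminescence.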

Structure (SMILES)	Potency [1]	Potency [2]	Potency [3]	Potency [4]	Potency [5]	outcome [6]	outcome [7]	outcome [8]	Potency [9]	Potency [10]	Potency [11]	outcome [12]	Potency [13]	Potency [14]	Potency [15]	outcome [16]	Potency [17]	max activation [18] [%]	Potency [19]	Potency [20]
CCCCCOc1ccc(C2SC(=O)NC2=O)cc1OCC (centres undefined)	inactive	inactive	inactive	inactive	inactive	inactive	inactive	inactive	inactive	inactive	inactive	inactive	inactive	29.8 µM (active)	inactive					
Cc1ccsc1C(=CCCN1CCC[C@@H](C(=O)O)C1)c1sccc1C	inactive	inactive	inactive	inactive	inactive	inactive	inactive			inactive		inactive	inactive	inactive	inactive	inactive	inactive	2.87	inactive	inactive
C=Cc1ccccc1	inactive	inactive	inactive	inactive	inactive		inactive			inactive		inactive	inactive	inactive	inactive	inactive				
CCOc1ccc(NS(=O)(=O)c2ccc(N)cc2)nn1	inactive	inactive	inactive	inactive	inactive	inactive	inactive			inactive		inactive	inactive	inactive	inactive	inactive	inactive			
O=c1[nH]c(=O)n([C@H]2C[C@H](O)[C@@H](CO)O2)cc1C(F)(F)F	inactive	inactive	inactive	inactive	inactive	inactive		inactive	inactive	inactive	inactive	inactive	inactive	inactive	inactive	inactive	inactive	3.55		inactive
CCC(=O)Nc1ccc(O)cc1	inactive	inactive	inactive	inactive	inactive	inactive		inactive	inactive	inactive		inactive	inactive	inactive	inactive	inactive	inactive	-1.74	inactive	inactive
CCOc1ccc2nc(N)sc2c1	inactive	inactive	60.6 µM (active)	inactive	inactive	inactive		inactive	inactive	inactive	inactive	inactive	inactive	17.1 µM (active)	39.6 µM (active)	inactive				
